Laboratory results: PubChem BioAssay (EPA / NIEHS)
The source made the active and inactive calls. The calls were made as follows: active = hit-call score of the fitted dose curve at least 0.9, where 1 is the maximum; inactive = score below 0.9.

Assays:
[1] = read-out: Pselectin, SELP (gene 6403); test: BSK_4H_Pselectin: BioMAP Diversity Plus: 4H Assay for Pselectin Biomarker Activity (AID 2283026); conditions: primary human endothelial cells (HUVEC); actives raise or lower the signal
Method in brief: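 Primary human umbilical vein endothelial cells were treated 24 h, and cell-surface P-selectin was then quantified by ELISA. Bidirectional fit versus DMSO; cytotoxicity checked in parallel cultures by SRB total-protein staining.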

[2] = BSK_4H_SRB: Viability Assessment in the BioMAP Diversity Plus: 4H Assay (AID 2283027); conditions: primary human endothelial cells (HUVEC);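 as to AC50: curves fitted both ways versus DMSO so AC50 may be loss or gain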
Method in brief: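 Human umbilical vein endothelial cells, 24 h after chemical dosing; total protein measured by 0.1% sulforhodamine B staining after 10% TCA fixation, read at 560 nm. Bidirectional fitting against DMSO.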

[3] = BSK_BE3C_SRB: Viability Assessment in the BioMAP Diversity Plus: BE3C Assay (AID 2283028); conditions: primary human bronchial epithelial cells;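 as to AC50: fitted both ways so AC50 may mark signal gain or loss versus DMSO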
Method in brief: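 Primary human bronchial epithelium; chemical dosing, 24 h; 10% TCA fix, 0.1% SRB stain, A560; bidirectional fit vs DMSO baseline.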

[4] = read-out: Thrombomodulin, THBD (gene 7056); test: BSK_3C_Thrombomodulin: BioMAP Diversity Plus: 3C Assay for Thrombomodulin Biomarker Activity (AID 2283029); conditions: primary human endothelial cells (HUVEC); actives raise or lower the signal
Method in brief: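 Human umbilical vein endothelial cells were exposed to chemicals for 24 h; cell-surface thrombomodulin quantified by ELISA, with bidirectional fitting against DMSO baseline.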

[5] = read-out: Urokinase-type plasminogen activator receptor (uPAR), PLAUR (gene 5329); test: BSK_4H_uPAR: BioMAP Diversity Plus: 4H Assay for Urokinase-type plasminogen activator receptor (uPAR) Biomarker Activity (AID 2283030); conditions: primary human endothelial cells (HUVEC); actives raise or lower the signal
Method in brief: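 HUVEC, 24 h post-dose; uPAR by ELISA; bidirectional fit vs DMSO baseline.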

[6] = read-out: Vascular endothelial growth factor receptor 2 (Homo sapiens) (UniProt P35968); test: BSK_4H_VEGFRII: BioMAP Diversity Plus: 4H Assay for Vascular endothelial growth factor receptor 2 (VEGFR2) Biomarker Activity (AID 2283031); conditions: primary human endothelial cells (HUVEC); actives raise or lower the signal;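 as to AC50: cell-surface VEGFR2 protein level quantified by ELISA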
Method in brief: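 HUVEC (human primary), 4H system; 24 h post-dose; VEGFRII by ELISA; bidirectional curve fit vs DMSO baseline; gain or loss of signal scored.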

[7] = read-out: Human Leukocyte Antigen - DR isotype (HLADR), HLA-DRA (gene 3122); test: BSK_BE3C_HLADR: BioMAP Diversity Plus: BE3C Assay for Human Leukocyte Antigen - DR isotype (HLADR) Biomarker Activity (AID 2283032); conditions: primary human bronchial epithelial cells; actives raise or lower the signal
Method in brief: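 Human primary bronchial epithelial cells (BE3C system) exposed to compound for 24 hours; cell-surface HLA-DR measured by ELISA, fitted bidirectionally relative to DMSO. Total protein by SRB in parallel cultures tracked cytotoxicity.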

[8] = read-out: Vascular cell adhesion molecule 1 (VCAM1), VCAM1 (gene 7412); test: BSK_4H_VCAM1: BioMAP Diversity Plus: 4H Assay for Vascular cell adhesion molecule 1 (VCAM1) Biomarker Activity (AID 2283033); conditions: primary human endothelial cells (HUVEC); actives raise or lower the signal
Method in brief: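 Primary human umbilical vein endothelial cells, 4H stimulation system, treated for 24 h; cell-surface VCAM-1 quantified by ELISA. Bidirectional fitting against DMSO; cytotoxicity tracked by SRB total-protein staining in parallel cultures.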

[9] = read-out: Interferon-gamma inducible Protein 10 (IP10), CXCL10 (gene 3627); test: BSK_BE3C_IP10: BioMAP Diversity Plus: BE3C Assay for Interferon-gamma inducible Protein 10 (IP10) Biomarker Activity (AID 2283034); conditions: primary human bronchial epithelial cells; actives raise or lower the signal
Method in brief: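 Primary human bronchial epithelial cells, with IP-10 measured by ELISA 24 hours after chemical dosing. Bidirectional fit against DMSO; cytotoxicity checked by SRB total protein staining in parallel cultures.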

[10] = read-out: Monokine induced gamma interferon (MIG), CXCL9 (gene 4283); test: BSK_BE3C_MIG: BioMAP Diversity Plus: BE3C Assay for Monokine induced gamma interferon (MIG) Biomarker Activity (AID 2283035); conditions: primary human bronchial epithelial cells; actives raise or lower the signal
Method in brief: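 Primary human bronchial epithelial cells treated for 24 h; MIG levels measured by ELISA, fitted bidirectionally versus DMSO. Parallel SRB total-protein staining assessed cytotoxicity.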

[11] = read-out: Transforming growth factor beta 1 (TGFb1), TGFB1 (gene 7040); test: BSK_BE3C_TGFb1: BioMAP Diversity Plus: BE3C Assay for Transforming growth factor beta 1 (TGFb1) Biomarker Activity (AID 2283036); conditions: primary human bronchial epithelial cells; actives raise or lower the signal
Method in brief: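 Primary human bronchial epithelial cells dosed with chemical; TGF-b1 measured by ELISA 24 h after dosing. Bidirectional curve fitting against DMSO negative control; SRB total-protein staining in parallel cultures gauged cytotoxicity.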

[12] = read-out: urokinase plasminogen activator (uPA), PLAU (gene 5328); test: BSK_BE3C_uPA: BioMAP Diversity Plus: BE3C Assay for urokinase plasminogen activator (uPA) Biomarker Activity (AID 2283038); conditions: primary human bronchial epithelial cells; actives raise or lower the signal
Method in brief: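 ELISA read-out of uPA in human lung primary bronchial epithelial cultures, 24 h post-dosing. Gain or loss of signal fitted bidirectionally relative to DMSO baseline; cytotoxicity checked in parallel cultures via SRB total protein stain.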

[13] = read-out: Urokinase-type plasminogen activator receptor (uPAR), PLAUR (gene 5329); test: BSK_BE3C_uPAR: BioMAP Diversity Plus: BE3C Assay for Urokinase-type plasminogen activator receptor (uPAR) Biomarker Activity (AID 2283039); conditions: primary human bronchial epithelial cells; actives raise or lower the signal
Method in brief: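 Primary human bronchial epithelial cells dosed for 24 h; uPAR quantified by ELISA with bidirectional fitting against DMSO. Overt cytotoxicity assessed in parallel cultures by SRB total-protein staining (0.1% SRB, 560 nm).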

[14] = read-out: Interleukin-6 (IL6), IL6 (gene 3569); test: BSK_CASM3C_IL6: BioMAP Diversity Plus: CASM3C Assay for Interleukin-6 (IL6) Biomarker Activity for (AID 2283040); conditions: primary human coronary artery smooth muscle cells; actives raise or lower the signal
[15] = read-out: Tissue plasminogen activator (tPA), PLAT (gene 5327); test: BSK_BE3C_tPA: BioMAP Diversity Plus: BE3C Assay for Tissue plasminogen activator (tPA) Biomarker Activity (AID 2283041); conditions: primary human bronchial epithelial cells; actives raise or lower the signal
Method in brief: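 Primary human bronchial epithelial cells in the BE3C system, exposed to compound for 24 h. tPA was quantified by ELISA; DMSO served as baseline, with gain or loss of signal fitted. Cytotoxicity checked in parallel cultures by SRB total-protein staining.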

[16] = read-out: Interleukin-8 (IL8), CXCL8 (gene 3576); test: BSK_CASM3C_IL8: BioMAP Diversity Plus: CASM3C Assay for Interleukin-8 (IL8) Biomarker Activity (AID 2283042); conditions: primary human coronary artery smooth muscle cells; actives raise or lower the signal;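 also: IL-8 protein level quantified by ELISA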
[17] = read-out: Human Leukocyte Antigen - DR isotype (HLADR), HLA-DRA (gene 3122); test: BSK_CASM3C_HLADR: BioMAP Diversity Plus: CASM3C Assay for Human Leukocyte Antigen - DR isotype (HLADR) Biomarker Activity (AID 2283043); conditions: primary human coronary artery smooth muscle cells; actives raise or lower the signal;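 also: cell-surface HLA-DR protein level quantified by ELISA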
[18] = BSK_3C_Vis: BioMAP Diversity Plus: 3C Assay for Morphology Visualization (AID 2283025); conditions: primary human endothelial cells (HUVEC);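 also: fitted both ways so gain or loss versus DMSO counts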;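 as to AC50: light microscopy image of cell morphology used as background control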
Method in brief: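 Human umbilical vein endothelial cell morphology was inspected by light microscopy 24 h after chemical dosing; scored bidirectionally relative to DMSO.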

[19] = read-out: Plasminogen activator inhibitor-1 (PAI1), SERPINE1 (gene 5054); test: BSK_BE3C_PAI1: BioMAP Diversity Plus: BE3C Assay for Plasminogen activator inhibitor-1 (PAI1) Biomarker Activity (AID 2283037); conditions: primary human bronchial epithelial cells; actives raise or lower the signal
Method in brief: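 Primary human bronchial epithelial cells (BE3C system) exposed 24 h; PAI-1 quantified by ELISA. Parallel sulforhodamine B staining of total protein flags cytotoxicity. Bidirectional fit versus DMSO.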

Measured: AC50

Cc1cc(F)ccc1-c1cc(N2CC[C@@H](O)[C@H]2CO)ncc1N(C)C(=O)C(C)(C)c1cc(C(F)(F)F)cc(C(F)(F)F)c1
inactive: [4]
active: [1] 7.66 µM | [2] 11.9 µM | [3] 12.9 µM | [5] 10.2 µM | [6] 7.98 µM | [7] 12.8 µM | [8] 11.2 µM | [9] 13.3 µM | [10] 13.9 µM | [11] 11.5 µM | [12] 14.8 µM | [13] 14 µM | [14] 16.3 µM | [15] 9.81 µM | [16] 27.8 µM | [17] 26.5 µM

NC(=O)c1nc(-c2cccc(-c3cc(F)ccc3OCC(F)(F)C(F)(F)F)c2)n[nH]1
inactive: [6] | [14] | [16]
active: [1] 30.8 µM | [2] 35.2 µM | [3] 34.5 µM | [4] 11.7 µM | [5] 22.6 µM | [8] 38.2 µM | [10] 37.5 µM | [11] 33 µM | [15] 27.5 µM | [17] 28.7 µM

O=c1c(-c2ccc(O)cc2)coc2cc(O)cc(O)c12
inactive: [3] | [6] | [7] | [10] | [11]
active: [18] 39 µM | [1] 17.1 µM | [2] 14.7 µM | [5] 14.1 µM | [8] 20 µM | [14] 11.1 µM | [15] 9.33 µM | [16] 20 µM | [17] 27.6 µM

CCCCCCCCCCCO
inactive: [18] | [1] | [2] | [3] | [5] | [6] | [7] | [9] | [10] | [11] | [19] | [14] | [15] | [16] | [17]
active: [8] 20 µM

CCCCCCCCCCCCO
active: [1] 34.2 µM | [2] 31.1 µM | [3] 31.9 µM | [5] 30.9 µM | [6] 34 µM | [8] 30.5 µM | [11] 30.1 µM | [14] 30.7 µM | [16] 35 µM | [17] 31.5 µM
inactive: [4] | [7] | [10]

CCOC(=O)O[C@H](C)OC(=O)c1ccc2c(c1)cc(C(=O)NC1CCN(C(C)C)CC1)n2Cc1cc(-c2ccc(Cl)s2)on1
inactive: [4]
active: [1] 6.95 µM | [2] 5.07 µM | [3] 6.07 µM | [5] 7.66 µM | [6] 5.06 µM | [7] 10.7 µM | [8] 5.44 µM | [9] 11.5 µM | [10] 14.4 µM | [11] 11.8 µM | [19] 12.1 µM | [14] 9.24 µM | [16] 8.81 µM | [17] 5.85 µM

Cc1ncc(CO)c(CO)c1O
inactive: [1] | [2] | [3] | [5] | [6] | [7] | [8] | [10] | [11] | [19] | [14] | [16] | [17]

CCN(Cc1cccnc1)C(=O)c1cccc(Cl)c1[C@]1(C)C(=O)N(Cc2ccc(OC)cc2OC)c2ccc(Cl)cc21
active: [1] 4.73 µM | [2] 5.38 µM | [5] 5.48 µM | [6] 6.81 µM | [13] 6.94 µM | [14] 12.3 µM | [17] 29.8 µM
inactive: [3] | [4] | [7] | [8] | [10] | [11] | [15] | [16]

Clc1cc(Cl)c2c(c1)N=C1CCCCCN1C2
inactive: [18] | [1] | [2] | [3] | [4] | [5] | [6] | [7] | [8] | [10] | [11] | [12] | [13] | [14] | [15] | [16] | [17]

CC(=O)N1CCN(c2ccc(OC[C@H]3CO[C@](Cn4ccnc4)(c4ccc(Cl)cc4Cl)O3)cc2)CC1
inactive: [3] | [6] | [10] | [11] | [19] | [12] | [13] | [14] | [15] | [16] | [17]
active: [1] 14.8 µM | [2] 29.6 µM | [5] 32.9 µM | [7] 33.3 µM | [8] 33.6 µM
